Measured values published in PubChem BioAssay AID878 (University of Pittsburgh Molecular Library Screening Center, 2007).
Among all 200,000 compounds or so, about 65 (0.03%) were called active. This is one part of a sample in which actives are shown more often than they occur.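 Rule for the calls: active = activation of at least 50% relative to the plate's high and low controls in the primary single-dose screen; inactive = activation below 50%.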

Test: compounds producing H2O2 with reducing agent – biochemical, NIH compound library profiling, artefact control for MLSCN library redox annotation, primary screen (AID 878);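 note: compound incubated with DTT at 0.8 mM final as the reducing agent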
Settings: DTT-dependent redox cycling H2O2, phenol red/HRP absorbance; at 10 µM; hits give high values; 100% = 100 µM peroxide control, 0% = buffer
In the case of `CCC1=NN(C(=O)Cc2ccc([N+](=O)[O-])cc2)C(O)(c2ccc(Br)cc2)C1` (configuration not stated), the activation is reported as 0.2% (inactive).
In the case of `Cc1c(NC(=S)NCc2ccc(F)cc2)cccc1[N+](=O)[O-]`, the activation is reported as 0.02% (inactive).
For `CCOC(=O)C1CCN(S(=O)(=O)c2cc(F)ccc2OC)CC1`, the activation was -0.4% (inactive).
With `Cc1cccc(OC(=O)c2sc3ncn(C)c(=O)c3c2C)c1` the activation was 0.69% (inactive).
For `N#Cc1c(NC(=O)c2ccc(N3CCOCC3)c([N+](=O)[O-])c2)sc2c1CCCC2`, the activation was 0.09% (inactive).
With `O=C(C1=C[C@H](C2CC2)C[C@H](OCc2ccc(CO)cc2)O1)N1CCN(Cc2ccccc2)CC1` the activation was 0.58% (inactive).
With `COc1ccc(/C=C(\C#N)C(=O)ONC2=NCCCCC2)cc1` the activation was -1.95% (inactive).
With `CCOc1cc(NC(=S)NCCCOC)c(OCC)cc1NC(=O)c1ccco1` the activation was -0.65% (inactive).
For `COC(=O)/C(C#N)=C/c1occc1C`, the activation was -0.05% (inactive).
For `COc1ccc(C2=NN(c3ccccc3)C(c3cccs3)C2)cc1` (configuration not stated), the activation was 0.96% (inactive).
With `CCOC(=O)NC(=O)C(=CNc1cccc(OC)c1)C(=O)NC(=O)OCC` the activation was -0.29% (inactive).
For `CCCOc1ccc(NC(=O)CC2C(=O)N(C)C(=S)N2Cc2ccc3c(c2)OCO3)cc1` (configuration not stated), the activation was -0.41% (inactive).
In the case of `CC1Cc2ccccc2N1S(=O)(=O)c1c(N)n(C)c(=O)n(C)c1=O` (configuration not stated), the activation is reported as -1.16% (inactive).
For `Cc1ccc(NC(=O)c2oc(=O)c3ccccc3c2-c2ccccc2)c(C)c1`, the activation was -0.2% (inactive).
With `O=C(COC(=O)c1ccc(F)cc1)Nc1nc2ccc([N+](=O)[O-])cc2s1` the activation was -0.91% (inactive).
For `O=C(NNC(=O)C1CCN(c2ncccn2)CC1)c1ccccc1`, the activation was 3.9% (inactive).
With `C=CCn1c2ccccc2c2nnc(SCc3[nH]c(=O)[nH]c3C(=O)CCCCC(=O)OCC)nc21` the activation was 0.68% (inactive).
With `CCOC(=O)c1c(C)[nH]c2c1-c1ccccc1C(=O)C2=O` the activation was 89.8% (active).
With `CCCCN1C(=O)/C(=C/C=C2/C=Cc3ccccc3N2CC)SC1=S` the activation was 1.26% (inactive).
For `COc1ccc(Cl)cc1-n1c(C)cc(C(=O)OCC(=O)N2CC(=O)Nc3ccccc32)c1C`, the activation was 0.04% (inactive).
In the case of `O=C(NC1CCCCCC1)c1cccnc1Sc1ccc(Cl)cc1`, the activation is reported as -0.04% (inactive).
For `CCn1c(=O)c(=O)n(CC)c2cc(S(=O)(=O)N3CCc4ccccc43)ccc21`, the activation was -1.27% (inactive).
For `O=C(/C=C/Sc1ncn[nH]1)c1ccc(Cl)cc1`, the activation was 1.23% (inactive).
In the case of `CCOC(=O)C1=C(CN2CCCCCC2)NC(=O)NC1c1cccc([N+](=O)[O-])c1` (configuration not stated), the activation is reported as -10.2% (inactive).
For `C=CCn1c(COc2ccc(F)cc2)nnc1SCC(=O)Nc1cccc(S(N)(=O)=O)c1`, the activation was -0.73% (inactive).
In the case of `O=C(NCCCn1ccnc1)C(=O)c1cn(CC(=O)N2CCCCCC2)c2ccccc12`, the activation is reported as -0.37% (inactive).
In the case of `COn1c(-c2ccc(Cl)cc2Cl)nc2ncccc21`, the activation is reported as 0.53% (inactive).
With `COc1cc(CN2CCN(Cc3ccc(C)cc3)CC2)c([N+](=O)[O-])cc1OC` the activation was -0.34% (inactive).
With `CO/N=C/CC(=O)c1ccc(OC)cc1` the activation was -0.35% (inactive).
In the case of `COCCn1c(C)cc(C(=O)COC(=O)/C=C/c2cccc(OC)c2)c1C`, the activation is reported as 0.06% (inactive).
In the case of `CCOCCCNC(=O)C(NC(=O)c1ccc(=O)[nH]c1)c1ccc(Cl)cc1` (configuration not stated), the activation is reported as -3.26% (inactive).
For `CCOc1ccc(N(CC(=O)NC2CCCCCC2)S(=O)(=O)c2c(C)[nH]c(=O)[nH]c2=O)cc1`, the activation was -0.79% (inactive).
In the case of `Cc1ccccc1NC(=O)c1ccc(COc2ccc3c(C)cc(=O)oc3c2)cc1`, the activation is reported as 0.57% (inactive).
For `C=CCN(Cc1nc(-c2cc(OC)c3c(c2)OCO3)oc1C)C1CCS(=O)(=O)C1` (configuration not stated), the activation was -0.18% (inactive).
In the case of `O=C(c1cccs1)n1nc(NCc2ccccc2)nc1NCc1ccccc1`, the activation is reported as -0.21% (inactive).
For `O=C(Nc1cccc(S(=O)(=O)N2CCCCC2)c1)c1ccc2c(c1)OCO2`, the activation was -0.11% (inactive).
In the case of `COc1ccc(CCNC(=O)/C(C#N)=C2\N=C(NC(=O)c3cccs3)c3ccccc32)cc1`, the activation is reported as 0.35% (inactive).
With `Cc1ccc(C)c(NC(=S)NNC(=S)Nc2ccc(C(C)C)cc2)c1` the activation was -1.35% (inactive).
With `Cc1noc(C)c1COc1ccc2ccc(=O)oc2c1` the activation was -0.19% (inactive).
In the case of `Cc1ccc(C(C)(C)C)c(OCCCCN2CCCC2)c1`, the activation is reported as 0.04% (inactive).
In the case of `Cc1ccc(-c2cc(=O)c3ccc(Cl)cc3[nH]2)cc1`, the activation is reported as -1.26% (inactive).
In the case of `Oc1ccc(/C=N/Nc2ccc(C(F)(F)F)cn2)cc1O`, the activation is reported as -2.05% (inactive).
With `Cc1ccc(CNC(=O)COc2ccc3c(c2)CCC3)cc1` the activation was -0.27% (inactive).
With `Cc1cc(CNCc2c(C(=O)N(C)Cc3ccccc3)nc3ccccn23)nn1C` the activation was -1.78% (inactive).
For `CNC(=O)C(=O)N/N=C/c1ccccn1`, the activation was 0.83% (inactive).
For `O=C(CSc1ncn[nH]1)NCc1ccc2c(c1)OCO2`, the activation was -2.24% (inactive).
In the case of `CCC(=O)/C(=C(/O)c1ccccc1)c1nc2ccccc2[nH]1`, the activation is reported as -0.31% (inactive).
For `O=C(CNC(=O)c1cc(=O)[nH]c2ccccc12)Nc1ccc(F)c(F)c1`, the activation was 0.25% (inactive).
With `COc1cc(NC(=S)NCc2ccco2)c(OC)cc1Cl` the activation was -0.01% (inactive).
In the case of `CCN1CCN(CC(=O)c2cc(OC)c(OC)c(OC)c2)CC1`, the activation is reported as -2.87% (inactive).
For `Cc1cc(NC(=O)CSc2nc3c(cc2C#N)CCCCC3)no1`, the activation was -0.92% (inactive).
With `Cc1cc(C)c(C#N)c(SCC(=O)Nc2ccccc2)n1` the activation was 0.39% (inactive).
With `CN(c1ccc2nc3ccccc3c(=O)n2n1)C1CCCCC1` the activation was -0.26% (inactive).
In the case of `CC(=O)N1Cc2ccccc2CC1C(=O)O` (configuration not stated), the activation is reported as 0.61% (inactive).
For `CCc1ccc(CN(C)C(=O)CCc2nnc(-c3ccc(-c4ccccc4)cc3)o2)nc1`, the activation was -1.14% (inactive).
For `Cc1ccc(C(=O)NC(C)c2ccccc2)cc1Br` (configuration not stated), the activation was -0.27% (inactive).
In the case of `CN(C)c1ccc(-n2cccc2/C=N/n2cnnc2)cc1`, the activation is reported as -0.65% (inactive).
For `CCc1c(O)cc2n(c1=O)-c1ccccc1C2(C)C`, the activation was 0.55% (inactive).
For `COc1ccc(CCNC(=O)C(=O)NCc2ccccc2C)cc1OC`, the activation was -0.24% (inactive).
For `COc1ccc(OC)c(NC(=O)CN(Cc2ccc(Cl)cc2)S(C)(=O)=O)c1`, the activation was -0.61% (inactive).
In the case of `C/[N+]([O-])=C\c1ccc([N+](=O)[O-])o1`, the activation is reported as 0.48% (inactive).
With `COC(=O)c1c(NC(=O)CN2CCN(S(=O)(=O)c3ccccc3[N+](=O)[O-])CC2)sc2c1CCC(C)C2` (configuration not stated) the activation was 0.62% (inactive).
With `CCc1cccc(OC2OC(CO)C(O)C(O)C2NC(C)=O)c1` (configuration not stated) the activation was -0.96% (inactive).
In the case of `Cc1nn(CC(=O)NCc2ccccn2)c(C)c1[N+](=O)[O-]`, the activation is reported as 0.55% (inactive).
For `CC(C)Cn1c(N)c(C(=O)COC(=O)CN2C(=O)C3CC=CCC3C2=O)c(=O)n(C)c1=O` (configuration not stated), the activation was -0.26% (inactive).
With `CNc1ccc(SC#N)cc1` the activation was -1.28% (inactive).
For `Cc1ccc(C)c(OCC(=O)N2CCN(C(=O)c3ccco3)CC2)c1`, the activation was -0.33% (inactive).
For `CC(C)NC(=O)c1ccccc1S(=O)c1ccccc1C#N` (configuration not stated), the activation was 0.13% (inactive).
In the case of `O=C1c2cccc3c([N+](=O)[O-])ccc(c23)C(=O)N1CC1CCCO1` (configuration not stated), the activation is reported as -0.67% (inactive).
In the case of `CCn1ccnc1CN1CCCC(C(=O)c2ccc3c4c(cccc24)CC3)C1` (configuration not stated), the activation is reported as -1.32% (inactive).
For `CCOC(=O)C1(O)CC(C)=NN1C(=O)c1cccc(Br)c1` (configuration not stated), the activation was -0.77% (inactive).
For `Cc1ccc(OCC(=O)Nc2cccc3c2CCCC3)cc1C`, the activation was 1.68% (inactive).
For `CCC(O)C1CCN(Cc2cn(-c3ccc(OC)cc3)nc2-c2cccc(F)c2)CC1` (configuration not stated), the activation was -1.12% (inactive).
For `CCOC(=O)C1(Cc2ccccc2C(F)(F)F)CCN(C(=O)c2cc(C)n(C)n2)CC1`, the activation was -0.12% (inactive).
For `Cc1ccccc1-n1nnnc1SCCCC(=O)c1ccc(F)cc1`, the activation was 0.87% (inactive).
With `CCOC(=O)c1c(N)nn(C(=O)c2ccccc2)c1-c1ccccc1` the activation was -2.05% (inactive).
In the case of `O=C(Nc1cccc(C(F)(F)F)c1)c1ccc(N2CCNCC2)c([N+](=O)[O-])c1`, the activation is reported as 2.54% (inactive).
With `CCCC1(C(=O)OCC)NC(c2ccc(N(C)C)cc2)C2C(=O)N(c3ccc4c(c3)OCCO4)C(=O)C21` (configuration not stated) the activation was 0.78% (inactive).
In the case of `COc1ccc(/C=C/C(=O)c2ccc(NS(=O)(=O)c3ccc(C)cc3)cc2)cc1O`, the activation is reported as 0.57% (inactive).
With `COc1cc(/C=C/C(=O)OCC(=O)NC(=O)NCc2ccccc2)ccc1OCC#N` the activation was -0.39% (inactive).
In the case of `Cc1cc(C)cc(N(CC(=O)N2CC=C(c3ccccc3)CC2)S(=O)(=O)c2c(C)noc2C)c1`, the activation is reported as -1.64% (inactive).
With `COC(=O)c1ccccc1NS(=O)(=O)c1ccc2[nH]c(=O)[nH]c2c1` the activation was 0.27% (inactive).
With `COC(=O)c1ccccc1NC(=O)C1CC(=O)N(c2ccc(OC)cc2)C1` (configuration not stated) the activation was -0.76% (inactive).
For `COC(=O)/C=C\C(=O)Nc1cccc([N+](=O)[O-])c1`, the activation was 0.27% (inactive).
With `CCC(=O)N(Cc1cc2ccccc2[nH]c1=O)c1ccc(OC)cc1` the activation was -0.34% (inactive).
In the case of `C=CCNC(=S)NNC(=O)COc1c(Cl)cc(Cl)cc1Cl`, the activation is reported as 0.34% (inactive).
With `COC(=O)C1=C(C(=O)OC)C(c2cc([N+](=O)[O-])ccc2O)c2sc(=O)[nH]c2S1` (configuration not stated) the activation was 0.35% (inactive).
For `O=C(Nc1ccccc1)c1cc2ccccc2[nH]1`, the activation was -0.39% (inactive).
In the case of `COCCNC(=O)c1ccc(N2CCC3(CC2)OCCO3)c([N+](=O)[O-])c1`, the activation is reported as 0.43% (inactive).
In the case of `CCN(CC)C(=O)c1sc2nc(-c3ccccc3)ccc2c1N`, the activation is reported as 0.13% (inactive).
In the case of `O=C(/C=C/c1cccc([N+](=O)[O-])c1)NCCSCc1ccco1`, the activation is reported as -0.1% (inactive).
With `COc1ccc([N+](=O)[O-])cc1NC(=O)c1ccc(N(Cc2ccccc2C)S(C)(=O)=O)cc1` the activation was 2.05% (inactive).
